From PubChem BioAssay
CYP2C19 inh = human CYP2C19 inhibition; CYP2C19 Supersomes, luciferin-H EGE luminescence, 30 min; inhibition, % at 5 µM; 96,000 tested, 21% active; AID 778;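 active = CYP2C19 inhibition above a set limit at 5 µM in the primary screen, cut at about 50% in these data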;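 also: plate controls were negative control wells for no effect and 2.5 mM tranylcypromine positive control for full effect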
CYP2C9 inh = blocks human cytochrome P450 2C9. inhibition, % at 5 µM. 96,000 tested, 20% active. P11712. CYP2C9 Supersomes, luciferin-H conversion, luminescence;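 active = blocking of liver enzyme CYP2C9 beyond about 50% at 5 µM, limit read from the data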
CYP2C19 act = cytochrome P450 2C19 (human) activation. P33261. recombinant CYP2C19, luciferin-H EGE luminescence; active compounds read high; 0 = fully inhibited enzyme, 1 = untreated enzyme. activation factor at 5 µM. 96,000 tested, under 10 active. AID 1025;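 active = activation factor of at least 2 at 5 µM in the primary screen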;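 also: 0 = wells with 2.5 mM tranylcypromine and 1 = vehicle-only wells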
hDAT+cocaine = modulates human dopamine transporter uptake under cocaine | Q01959 | LLC-PK1 hDAT cells, [14C]-dopamine uptake with cocaine IC80; actives deviate in either direction | B-score at 10 µM | 110,000 tested, 1.3% active;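 active = Z score or B-score, a plate-position-corrected score, falls beyond the plate's 99.7% confidence bounds, in either direction; inactive = both scores lie inside the 99.7% bounds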;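 also: scored against the spread of the other compound wells on the same plate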
Target sequence (Q01959 whole entry, looked up): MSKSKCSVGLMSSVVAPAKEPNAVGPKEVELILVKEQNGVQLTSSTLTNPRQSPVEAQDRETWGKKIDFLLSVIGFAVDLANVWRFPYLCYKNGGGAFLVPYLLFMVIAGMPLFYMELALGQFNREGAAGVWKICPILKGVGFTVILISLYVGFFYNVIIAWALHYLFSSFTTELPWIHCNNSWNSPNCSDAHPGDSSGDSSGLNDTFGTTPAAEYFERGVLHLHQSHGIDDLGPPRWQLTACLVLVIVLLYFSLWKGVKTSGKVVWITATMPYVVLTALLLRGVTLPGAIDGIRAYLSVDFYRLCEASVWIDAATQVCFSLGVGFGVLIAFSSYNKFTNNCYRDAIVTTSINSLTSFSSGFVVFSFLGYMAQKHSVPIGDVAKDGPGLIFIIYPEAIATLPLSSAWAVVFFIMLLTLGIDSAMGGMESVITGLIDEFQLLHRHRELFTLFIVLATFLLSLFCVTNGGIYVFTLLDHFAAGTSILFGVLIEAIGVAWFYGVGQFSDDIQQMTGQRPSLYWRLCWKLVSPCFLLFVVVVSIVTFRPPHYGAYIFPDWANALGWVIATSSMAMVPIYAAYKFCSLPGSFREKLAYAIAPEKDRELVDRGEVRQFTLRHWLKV
CYP2C9 act = activators of human CYP2C9 | P11712 | recombinant CYP2C9, luciferin-H conversion, luminescence; active compounds read high; factor 1 = untreated enzyme, 0 = blocked | activation factor at 5 µM | 96,000 tested, 1.4% active;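 active = activation factor of 2 or more for CYP2C9 at a 5 µM dose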;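 also: 0 = sulfaphenazole-blocked wells and 1 = vehicle-only wells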
D1 allo mod = D1 dopamine receptor (human) allosteric modulation | P21728 | HEK293 D1, CRE-luciferase, dopamine EC30 potentiation; actives deviate in either direction | B-score at 10 µM | 58,000 tested, 5.9% active;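 active = luminescence count or its row- and column-corrected plate score outside the 99.7% band of the plate's sample wells, on either side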
Starred values were filed as active, the others as inactive; x = no result shown. Only some compounds are listed: those with a hit (about 28% of all), similar ones and a draw of the others.

SMILES | CYP2C19 inh | CYP2C9 inh | CYP2C19 act | hDAT+cocaine | CYP2C9 act | D1 allo mod
Cc1cccc(NC(=O)CSc2nc3ccc(N4C(=O)c5ccccc5C4=O)cc3s2)c1C | 30 | 70* | 0.7 | -0.89 | 0.3 | x
O=C(NC(NCC1CCCO1)C(Cl)(Cl)Cl)c1cccc2ccccc12 (stereo not drawn) | 8 | 30 | 0.9 | 0.17 | 0.7 | x
Cc1ccc(NC(=O)c2c(-c3c(F)cccc3Cl)noc2C)cc1F | 83* | 92* | 0.2 | 0.22 | 0.1 | -0.17
CN(C)S(=O)(=O)Oc1cccc(C(=O)Nc2ccccc2Cl)c1 | 52* | 52* | 0.5 | 1.6 | 0.5 | x
O=C(O)CCSCc1ccccc1F | -20 | -5 | 1.2 | -0.9 | 1.1 | -0.41
COc1ccc(C(=O)CSc2nnc(CNc3nc(-c4ccccc4)cs3)n2C)cc1 | 64* | 62* | 0.4 | -0.38 | 0.4 | 2.9
Cc1noc(C)c1COC(=O)c1cc2c(C)nn(-c3ccc(F)cc3)c2s1 | -11 | 13 | 1.1 | -0.046 | 0.9 | 0.21
COc1ccccc1-n1cnnc1SCC(=O)Nc1nc(C)c(Cl)cc1Cl | 75* | 21 | 0.3 | 0.54 | 0.8 | x
O=C(CN(Cc1cccs1)C(=O)CNS(=O)(=O)c1ccc(F)cc1)NCc1ccco1 | 58* | 22 | 0.4 | 0.32 | 0.8 | 0.34
CC(C)Nc1nnc(SCC(=O)c2c(N)n(Cc3ccccc3)c(=O)n(C)c2=O)s1 | 28 | 58* | 0.7 | -0.18 | 0.4 | x
O=C(Nc1ccccc1N1CCCC1)c1cc2ccccc2o1 | 16 | 13 | 0.8 | x | 0.9 | 0.67
COc1ccc(-c2ccnc3nc(N4CCN(c5ccccc5)CC4)nn23)cc1 | -11 | 61* | 1.1 | 0.14 | 0.4 | x
Cc1ccc(/C=N/N2C(=S)SC(C)(C)C2N(O)C(=O)Nc2ccc([N+](=O)[O-])cc2)cc1 (stereo not drawn) | 23 | 30 | 0.8 | 0.37 | 0.7 | x
C=CCn1c(SCC(=O)Nc2ccc(C)cc2C)nnc1-c1cccnc1 | 45 | 87* | 0.6 | 0.62 | 0.1 | 0.051
CCOC(=O)N1CCc2c(sc3nc4n(c(=O)c23)N=C(C)CS4)C1 | 6 | 24 | 0.9 | 0.12 | 0.8 | x
COc1cc(-c2nc3cnccn3c2Nc2ccccc2)ccc1O | 42 | 51* | 0.6 | -0.067 | 0.5 | -1.9
O=C(c1ccc(COc2ccccc2Cl)o1)N1CCN(Cc2ccc3c(c2)OCO3)CC1 | 72* | 87* | 0.3 | 0.85 | 0.1 | -1.2
COc1ccc(CSc2nnc(C)n2N)cc1 | -10 | -14 | 1.1 | -0.045 | 1.1 | -0.0015
CC(C)(C)NS(=O)(=O)c1ccc(CCC(=O)Nc2ccc3c(c2)OCO3)cc1 | 58* | 94* | 0.4 | -0.94 | 0.1 | x
COc1ccc(-n2c3c(cc(C(=O)N4CCCCC4)c2=O)C(=O)CC(C)(C)C3)cc1 | -5 | -15 | 1.1 | -0.63 | 1.1 | 1.4
O=C(CSc1nnc(COc2cccc3cccnc23)o1)N1CCc2ccccc21 | 5 | 6 | 0.9 | 0.71 | 0.9 | 0.27
COc1ccc(NC(=O)N2Cc3ccccc3CC2C(=O)NC(C)(C)C)cc1 (stereo not drawn) | 6 | -3 | 0.9 | -0.37 | 1 | x
CCC(=O)OCCCCCCOc1ccc(C(=O)O)cc1 | 63* | -12 | 0.4 | -0.65 | 1.1 | x
c1ccc(Oc2cccc(OCCCCSc3ncccn3)c2)cc1 | 38 | 51* | 0.6 | -0.17 | 0.5 | x
Cc1cc(Nc2cccc(F)c2)nc(-c2ccccc2O)n1 | -3 | -1 | 1 | -0.2 | 1 | -0.055
SMILES | CYP2C19 inh | CYP2C9 inh | CYP2C19 act | hDAT+cocaine | CYP2C9 act | D1 allo mod
Cc1n[nH]c(C)c1S(=O)(=O)N1CCCCCC1 | 38 | 11 | 0.6 | -2 | 0.9 | 0.058
CCOc1ccccc1NC(=O)Cn1cnc2c(nnn2-c2cccc(OC)c2)c1=O | x | x | x | 1 | x | 0.34
Cc1cc(NC(=O)COc2ccc(Cl)cc2Cl)n(-c2ccccc2)n1 | 71* | 34 | 0.3 | -0.067 | 0.7 | x
Cn1c(C(=O)N2CCCC(C(=O)O)C2)cc2sccc21 (stereo not drawn) | 1 | 4 | 1 | -0.036 | 1 | 0.62
O=C(O)CCCCCCC1C(=O)NC(=O)N1CCC(O)C1CCCCC1 (stereo not drawn) | x | x | x | 0.11 | x | 3.1
Cc1c(=O)n(OCc2ccccc2)c2ccccc2[n+]1[O-] | 69* | 13 | 0.3 | -0.0094 | 0.9 | 0.46
CS(=O)(=O)Nc1ccccc1C(=O)Nc1cccc(Cl)c1 | 48 | 68* | 0.5 | -1.4 | 0.3 | -2.3
